Compound activity: PubChem BioAssay, National Center for Advancing Translational Sciences (NCATS)
A selection: hits, their analogues and other compounds. The true share with any hit is near 10%.
ALDH1A1 block – qHTS Assay for Inhibitors of Aldehyde Dehydrogenase 1 (ALDH1A1) | Purified ALDH1A1, NADH fluorescence, propionaldehyde substrate | Potency, µM (highest dose often 75.3 µM), for inactives: at the highest dose activity, negative = inhibition, actives largely listed as inhibitors | AID 1030, 2008 | Aldehyde dehydrogenase 1A1 (Homo sapiens), P00352 | actives 7.3% (n = 220,000);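 note: potency is the fitted concentration of half-maximal effect; plate controls were no enzyme wells and a reference inhibitor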
Target sequence (P00352 whole entry, looked up): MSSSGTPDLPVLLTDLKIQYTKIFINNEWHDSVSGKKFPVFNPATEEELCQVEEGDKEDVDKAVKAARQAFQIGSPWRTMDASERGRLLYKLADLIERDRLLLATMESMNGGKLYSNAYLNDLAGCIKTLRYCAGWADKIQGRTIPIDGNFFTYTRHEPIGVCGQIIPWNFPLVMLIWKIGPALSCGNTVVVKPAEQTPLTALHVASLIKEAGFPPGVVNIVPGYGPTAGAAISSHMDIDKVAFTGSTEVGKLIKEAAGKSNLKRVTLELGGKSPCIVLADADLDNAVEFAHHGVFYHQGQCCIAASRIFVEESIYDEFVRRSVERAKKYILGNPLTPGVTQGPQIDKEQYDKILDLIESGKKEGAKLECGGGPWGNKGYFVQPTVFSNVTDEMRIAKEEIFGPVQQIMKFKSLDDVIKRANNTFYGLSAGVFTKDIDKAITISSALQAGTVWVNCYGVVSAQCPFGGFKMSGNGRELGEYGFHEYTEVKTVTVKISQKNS
HPGD inh – qHTS Assay for Inhibitors of HPGD (15-Hydroxyprostaglandin Dehydrogenase); actives 4.3% (n = 150,000); purified HPGD, NADH fluorescence kinetic, PGE2 substrate; Potency, µM, for the others: at the top dose activity change, negative = inhibition, usual class: inhibitors; AID 894, 2007; note: potency is the fitted concentration of half-maximal effect
Target sequence (P15428 whole entry, looked up): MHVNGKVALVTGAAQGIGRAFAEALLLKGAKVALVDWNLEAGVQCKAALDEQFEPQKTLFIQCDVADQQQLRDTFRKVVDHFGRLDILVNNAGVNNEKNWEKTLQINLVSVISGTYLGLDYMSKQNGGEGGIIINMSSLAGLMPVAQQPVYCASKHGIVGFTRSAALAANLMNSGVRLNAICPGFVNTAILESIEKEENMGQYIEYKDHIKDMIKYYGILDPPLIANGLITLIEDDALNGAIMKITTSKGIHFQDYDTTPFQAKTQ
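20 nM HPGD preincubated 15 min at room temperature with compound in 50 mM Tris-HCl pH 8, 0.01% Tween 20. Started with 1 mM NAD+ and 30 uM prostaglandin E2; NADH fluorescence (360/450 nm) read 5 times over 30-s intervals, last minus first.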
PNC inhibitor – High Content Assay for Compounds that inhibit the Assembly of the Perinucleolar Compartment; PC3M PTB-GFP, PNC prevalence imaging, 16 h; stronger effect = lower value; activity change (PNC), negative = inhibition, % at 10 µM; actives 3.1% (n = 140,000);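 active = readout at or below -70, meaning at least 70% loss of cells showing the perinucleolar compartment, a nuclear body marking cancer cells; inconclusive = readout between -30 and a set limit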;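 note: plate controls were DMSO wells for no effect and camptothecin positive control wells for full effect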
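PC3M cells stably expressing PTB-GFP, 750–1000 cells/well, treated 16 h at 37 °C with compound (23 nl of library stock), in duplicate. After paraformaldehyde fixation and Hoechst stain, imaged at 20x; PNC prevalence scored by image analysis.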
Lamin A splicing – qHTS Assay for Modulators of Lamin A Splicing; Potency, µM (doses to about 46.1 µM), without a hit: top-dose ratio change, negative = inhibition, hits mostly inhibitors; AID 1487, 2009; actives 0.01% (n = 200,000); HeLa LMNA splicing GFP/RFP minigene ratio, 48 h; active = well fitted inhibition curve with a large enough effect in the signal ratio, with a control signal flat, not every such curve was filed as active; inconclusive = small, poorly fitted or top-dose-only effect, or effect the other way, or a change in a side signal; the % refers to the signal ratio; note: potency is the fitted concentration of half-maximal effect
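S3 HeLa cells stably expressing lamin A-EGFP splicing minigene plus DsRed2, 600 cells/well, 48 h compound exposure at 37C. Laser-scanning cytometry; analysed as GFP (500-530 nm)/RFP (575-640 nm) total intensity ratio; 0.5% DMSO vehicle.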
12-hLO inh – qHTS Assay for Inhibitors of 12-hLO (12-human lipoxygenase) | Polyunsaturated fatty acid lipoxygenase ALOX12 (Homo sapiens), P18054 | purified 12-hLO, xylenol orange hydroperoxide absorbance | Potency, µM (doses to about 57.1 µM), for inactives: at the highest dose activity change, negative = inhibition, most hits filed as inhibitors | actives 0.12% (n = 150,000) | AID 1452, 2008; active = well fitted inhibition curve with a large enough effect; inconclusive = small, poorly fitted or top-dose-only effect; note: potency is the fitted concentration of half-maximal effect; nearly all actives have a fitted effect of over 55% in size
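Xylenol orange chromogenic assay: hydroperoxide from 12hLO oxidises Fe(II), giving red-shifted Fe(III)-XO absorbance. Conditions: 150 nM enzyme, 40 uM arachidonic acid, 25 mM Hepes pH 7.0, 0.01% Triton X-100, 30 min, room temperature.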
* hit, by the source's call; i = inactive; ? = inconclusive; nt = not tested or not shown; ! = repeats disagree; [ ] = remark or other dose. Unless noted, calls come from the whole dose curve; as a rule, active = well fitted inhibition curve with a large enough effect (not every such curve was filed as active); inconclusive = small, poorly fitted or top-dose-only effect, or another doubt; inactive = no such curve, though single readings can be large or run the other way. Unless noted, % is set by controls: 0 for no effect and ±100 for the full control effect.

SMILES	ALDH1A1 block	HPGD inh	PNC inhibitor	Lamin A splicing	12-hLO inh
O=C(CN1CCCCC1)Nc1cccc(Oc2ccccc2)c1	6.7%	28.2µM*	-105.7*	15.6%	-3.7%
COc1cc2c(cc1OC)C(COc1ccc(F)cc1)N(C(=O)c1ccc(S(=O)(=O)N3CCCC3)cc1)CC2 (configuration not stated)	nt	nt	nt	-12.5%[46 µM]	nt
COc1ccc(/C=C2\NC(=S)N(CC3CCCO3)C2=O)c(OC)c1 (configuration not stated)	1.26µM*	-14.8%	44.6	11.0%	-23.8%
Cn1c(=O)cc(OCCCC(=O)N2CCCCC2)c2ccccc21	-4.5%	7.08µM*	-12.8	?	0.7%
CC(C)(Oc1ccc(Cl)cc1)C(=O)Nc1nnc2n1CCS2	nt	nt	nt	-6.7%[46 µM]	nt
Cc1ccc2[nH]c3c(c2c1)CN(C(=O)CN1CCN(c2cccc(C)c2C)CC1)CC3	4.47µM*	?	?	?	-17.3%
C/C=C\C1=C(CO)[C@H](O)[C@H]2OC2[C@@H]1O (some centres not stated)	10.9%[13.5 µM]	nt	nt	nt	nt
Cc1ccc(NCC(=O)N/N=C/c2cc3ccccc3nc2Cl)cc1	10µM*	-13.9%	-13.2	5.3%	-23.9%
CNC(=O)C(=O)NCCCN1CCOCC1	14.4%	nt	nt	18.9%[46 µM]	nt
CNc1cc(-c2ccccc2CN(C)C)ncn1	?	nt	nt	3.8%	nt
COc1ccc(CNC(=O)CCCNS(=O)(=O)c2cccc3nonc23)cc1	14.1µM*	-6.1%	-18.3	1.9%	0.4%
COCCCN1C(=O)c2ccc(C(=O)NCc3ccco3)cc2C1=O	12.6µM*	-16.6%	8.4	8.0%	-1.1%
COc1ccc(C(=O)Cn2ccsc2=NC(C)=O)cc1	6.7%	nt	nt	-12.0%[9.22 µM]	nt
CC(=O)c1cccc(NC(=O)N2CCCC2C(=O)Nc2cccc(C)c2)c1 (configuration not stated)	6.6%	-6.9%	12.8	-1.9%	-3.6%
Cc1nn(CC(O)CN2c3ccccc3Sc3ccccc32)c(C)c1Br (configuration not stated)	6.8%	-9.4%	?	?	-15.5%
CCOC(=O)Nc1nnc(-c2ccccc2OC)s1	-5.1%	?	-118.9*	-10.1%	0.1%
COc1ccc(NC(=O)CC(c2ccc(F)cc2)c2ccc(OC(C)C)cc2)cc1 (configuration not stated)	0.199µM*	-3.5%	-18.5	-8.6%	0.9%
COC(=O)C1=NN(C(=O)c2ccccc2)C(C)(O)C1 (configuration not stated)	-9.9%	-14.0%	?	9.5%	5.5%
CCn1c(/C=C/N(C(C)=O)c2ccccc2)[n+](CC)c2ccc(Cl)cc21	2.3%	-1.4%	?	?	-0.9%
COc1ccc(NC(=O)c2cc3c(Cl)nc4ccccc4c3s2)cc1OC	2.5%	-5.1%	-87.6*	1.3%	-1.1%
CC#CCN1c2ccccc2[C@]23C[C@@H](C(=O)OC)N(C(=O)CC(C)C)C2=NC(C(=O)OC)=C(C(=O)OC)[C@H]13	1.8%[13.5 µM]	-1.3%	nt	8.4%[9.22 µM]	2.3%[11.4 µM]
Cc1c(NC(=O)COC(=O)c2cc(-c3ccc(-c4ccccc4)cc3)nc3ccccc23)c(=O)n(-c2ccccc2)n1C	i	?	-113.0*	?	0.7%
CCn1c(COc2ccc3c(c2)OCO3)nnc1SCC(=O)c1ccccc1	?	22.4µM*	?	3.3%	-12.2%
COc1ccc(OC)c(NC(=O)c2c(NCc3cccs3)sc3c2CCCCC3)c1	nt	nt	nt	-13.2%[46 µM]	nt
O=Cc1ccsc1B(O)O	0.7%	-4.8%	nt	nt	0.4%
SMILES	ALDH1A1 block	HPGD inh	PNC inhibitor	Lamin A splicing	12-hLO inh
O=C(Nc1cc(Cl)ccn1)C1CCN(S(=O)(=O)c2cccs2)CC1	8.91µM*	-3.1%	-14.4	?	-3.4%
C=CCn1c(-c2ccccc2)c[nH]c1=S	?	?	-116.6*	4.1%	-3.9%
Cc1cc(OCC(=O)N2CCCC2)ccc1Cl	-7.1%	-24.6%	?	12.9%	-3.7%
COCCNc1nc(-c2cc(C)n(CCc3ccc(OC)cc3)c2C)cs1	10µM*	nt	nt	nt	nt
CSc1c(CC(=O)Nc2ccccc2Cl)n(Cc2ccccc2)c2ccccc12	3.0%	-17.3%	5.6	?	4.1%
CCN(CC)c1ccc(S(=O)(=O)Nc2cc(Cl)ccc2Cl)cc1NC(=S)NC(=O)C1CCCC1	22.4µM*	-29.7%	-18.7	?	-23.0%
Oc1ccc(/C=C/c2ccc3ccccc3n2)cc1	?	nt	nt	12.6µM*	nt
COc1cccc(C(=O)NCCC2=CCCCC2)c1	?	14.1µM*	-18.4	4.7%	8.5%
O=c1cc(N2CCCCC2)c(-c2ccccc2)nn1Cc1ccccc1	15.8µM*	nt	nt	?	nt
O=C(CCc1c[nH]c2ccccc12)NC1CC1	5.3%	15.8µM*	-11.0	0.5%	1.8%
COc1ccccc1-n1nnnc1SCc1cc2c(cc1Br)OCO2	4.47µM*	?	-27.0	-16.2%	-7.3%
CCCOc1ccc(NC(=O)C2CC(=O)N3CCCN=C3S2)cc1 (configuration not stated)	2.82µM*	-13.9%	-5.6	12.9%	1.1%
C=C1C[C@@]23CC4C5[C@@]6(C)C[C@H](O)C[C@@]57C2[C@H](O)[C@@H]1[C@H](O)[C@H]3[C@H]7N4C6	8.6%	2.1%	nt	nt	nt
CC1CCCN(c2ccc(C(=O)NCc3ccc4c(c3)OCO4)cc2[N+](=O)[O-])C1 (configuration not stated)	?	?	?	?	-4.3%
CC1(C)CC(=O)C(C(c2ccc(F)cc2)C2C(=O)CC(C)(C)CC2=O)C(=O)C1	?	-7.1%	-1.4	5.1%	0.6%
O=C(COCc1nc2ccccc2c(=O)[nH]1)NCC1CCCCC1	-0.8%	-14.9%	-100.0*	-3.8%	-0.9%
O=C(Cn1ncc2c(=O)oc3ccccc3c21)NCc1cccnc1	6.6%	nt	nt	nt	nt
O=C(O)c1cccc(NC(=O)C2C3C=CC(C3)C2C(=O)O)c1 (configuration not stated)	?	nt	?	-5.2%	-2.7%
CCOc1ccc(CCNC(=O)C2Cc3ccccc3N2C(=O)CC)cc1 (configuration not stated)	nt	nt	nt	10.6%[46 µM]	nt
